These results are taken from PubChem BioAssay AID977607 (Broad Institute, 2014).

In all, about 1,500 compounds went through this assay and about 460 (31%) were called active. Inconclusive results (about 1%) are left out. Only a sample is shown. Potency and affinity values are given separately. Values without a mark were called inactive.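 How the source made its calls: active means curve reaches 40% activation over neutral controls at an AC40 no higher than the top valid tested concentration; inconclusive means no clear call, values can overlap the other calls; inactive means signal moving opposite to the expected increase, and the rest.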

A short description of this assay: activators of glucose-dependent insulin secretion, dose response, cell-based, INS-1E, Gaussia luciferase, luminescence, cherry-pick, set 2 (AID 977607).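 Further: 0% = median of the plate neutral control wells.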 The settings on record: INS-1E GLuc insulin secretion reporter, 2-3 h, active compounds read high; at 35 µM, 100% = signal doubled over neutral wells unless noted.
As to `C=CCn1c(O)c(N=NC(=O)CNC(=O)c2ccco2)c2ccccc21`, the max activation was 10.5%.

For `O=c1[nH]nc(-c2cccs2)c2ccccc12`, the max activation was 31.3%.

As to `O=C1NC(c2ccccc2)c2c(-c3ccccc3)n[nH]c21` (centres undefined), the max activation was -9.3% [at 0.005 µM, 100% = signal doubled over neutral wells].

Turning to `CCCc1cc(=O)n2[nH]c(C)c(-c3ccc(Cl)cc3)c2n1`, the max activation is 24.5% [at 0.0016 µM, 100% = signal doubled over neutral wells].

With `O=C(Nc1ccccc1)Nc1nnc(-c2cccs2)s1`, the max activation is -23.9% [at 11 µM, 100% = signal doubled over neutral wells].

Take `CCc1nnc(NC(=O)C(c2ccccc2)c2ccccc2)s1`: the max activation was -21.5%.

Regarding `O=S(=O)(Nc1ncnc2sc3c(c12)CCC3)c1cc(F)ccc1F`, the max activation is 30.2% [at 0.135 µM, 100% = signal doubled over neutral wells].

As to `NC(=O)c1ccc2nc(-c3ccccc3)c(-c3ccccc3)nc2c1`, the max activation was 28.4%.

Take `CCOC(=O)Cn1c(=O)n(Cc2ccccc2)c(=O)c2cccnc21`: the max activation was -12.9% [at 0.0016 µM, 100% = signal doubled over neutral wells].

For the compound `O=C(O)CCCNC(=O)c1nn(Cc2ccccc2)c(=O)c2ccccc12`, the max activation was -18.7% [at 0.0016 µM, 100% = signal doubled over neutral wells].

Take `c1ccc(Oc2ccccc2-c2cc(NCCc3cccnc3)n3nccc3n2)cc1`: the max activation is -10.9% [at 0.046 µM, 100% = signal doubled over neutral wells].

In the case of `O=C(Nc1nnc(-c2ccc(Cl)cc2)o1)NC1CCCCC1`, the max activation is -20.9%.

For the compound `O=C(CCCC(=O)c1ccccc1)NCc1ccccc1`, the max activation was 35.8% [at 3.8 µM, 100% = signal doubled over neutral wells].

Regarding `NCCCNC(=S)NCCCN(Cc1ccc(Cl)cc1)c1ccc(Br)cn1`, the max activation is -16.7% [at 0.005 µM, 100% = signal doubled over neutral wells].

As to `Cc1cccc(-c2cc3nc4c(c(N5CCCC(O)C5)n3n2)CCC4)c1` (centres undefined), the max activation is 36.7% [at 11 µM, 100% = signal doubled over neutral wells].

Take `COc1ccc(C2=NOC(C(=O)NCc3ccccn3)C2)cc1OC` (centres undefined): the max activation was 31.6%.

With `Fc1ccc(-c2csc3nnc(SCc4cccnc4)n23)cc1`, the max activation was 18.4%.

In the case of `Cn1c(=O)c2[nH]c(SCc3ccccn3)nc2n(C)c1=S`, the max activation was -21.4% [at 11 µM, 100% = signal doubled over neutral wells].

For the compound `O=S1(=O)c2ccccc2OC(COCc2ccccc2)CN1C1CC1` (centres undefined), the max activation is -28.4%.

Take `CCN(CC)C(=O)c1ccccc1NS(=O)(=O)c1ccc(C)cc1`: the max activation is -13.4% [at 0.0016 µM, 100% = signal doubled over neutral wells].

`Cn1c(N)c(C(c2ccccc2)c2c(N)n(C)c(=O)n(C)c2=O)c(=O)n(C)c1=O`: the max activation was 17.9% [at 0.005 µM, 100% = signal doubled over neutral wells].

As for `CC(C)c1ccc(NC2CCCN(C(=O)c3cccnc3)C2)cc1` (centres undefined), the max activation was -13.8% [at 0.42 µM, 100% = signal doubled over neutral wells].

As to `CCCc1nc(N)sc1C(=O)OCC`, the max activation is -11.4% [at 1.2 µM, 100% = signal doubled over neutral wells].

Take `CCOC(=O)c1nc(-c2ccccc2)oc1N(C)C`: the max activation was -16.2% [at 1.2 µM, 100% = signal doubled over neutral wells].

As to `Nc1nc(SCc2nc3scc(-c4ccccc4)c3c(=O)[nH]2)n[nH]1`, the max activation was 50.6%.

Take `Cc1ccc(C(=O)n2nc(-c3cccnc3)nc2N)cc1`: the max activation is 23.7%.

`O=c1cc(-c2cccc(Br)c2)nc(-c2ccccc2F)o1`: the max activation was -17.1% [at 11 µM, 100% = signal doubled over neutral wells].

`Cc1nc(N)c(C#N)c(-c2cccnc2)c1-c1ccccc1`: the max activation is 45.7% [at 11 µM, 100% = signal doubled over neutral wells].

In the case of `Cc1cc(C)n2ncc(-c3cccc(Br)c3)c2n1`, the max activation is -17% [at 0.0016 µM, 100% = signal doubled over neutral wells].

Take `N#Cc1c(-c2ccco2)cc(C2CC2)nc1N`: the max activation was 25.6%.

Regarding `CC1CCc2nc(N)c(C#N)c(-c3ccncc3)c2C1` (centres undefined), the max activation is 21.5%.

For `Cc1cccc(C)c1OCCCn1ccnc1`, the max activation was 41% [at 0.046 µM, 100% = signal doubled over neutral wells].

For the compound `O=C(CC1SC2=NCCN2C1=O)Nc1ccc(Br)cc1` (centres undefined), the max activation is -22.5% [at 0.42 µM, 100% = signal doubled over neutral wells].

Turning to `Cc1ccc(NC(=O)CN(C(=O)N2CCN(C)CC2)S(=O)(=O)c2ccc(C)cc2)cc1`, the max activation was -21.9% [at 1.2 µM, 100% = signal doubled over neutral wells].

As for `Cc1cc(S(=O)(=O)Nc2nc(CN3CCOCC3)nc3sc4c(c23)CCC4)ccc1F`, the max activation was -12.9% [at 0.135 µM, 100% = signal doubled over neutral wells].

Take `C=CCc1ccccc1Oc1cc(OC)nc(N)n1`: the max activation was -22% [at 1.2 µM, 100% = signal doubled over neutral wells].

`COc1ccc(CCNC(=O)C(=O)c2c(C)n(C)c3ccccc23)cc1OC`: the max activation was -13.8% [at 1.2 µM, 100% = signal doubled over neutral wells].

For `COc1ccc(OCCCCN(C)Cc2ccccc2)cc1`, the max activation was -18.5% [at 1.2 µM, 100% = signal doubled over neutral wells].

Consider `CCC(C)c1ccccc1OCCn1ccnc1` (centres undefined), for which the max activation was 16.6% [at 0.005 µM, 100% = signal doubled over neutral wells].
